Measured values as given in publication PMC4336329 (PLoS ONE, 2015).
Among all 310,000 compounds or so, about 14,000 (4.5%) showed an effect of 50% or more. The effect is printed as a negative number. The sample as a whole holds a higher share of strong results than the screen did.

target: human ether-à-go-go-related gene (hERG) potassium channel (human, UniProt Q12809); experiment: primary screen, population patch clamp on CHO cells stably expressing hERG; higher = less effect of the substance
Sequence (Q12809 whole entry, looked up): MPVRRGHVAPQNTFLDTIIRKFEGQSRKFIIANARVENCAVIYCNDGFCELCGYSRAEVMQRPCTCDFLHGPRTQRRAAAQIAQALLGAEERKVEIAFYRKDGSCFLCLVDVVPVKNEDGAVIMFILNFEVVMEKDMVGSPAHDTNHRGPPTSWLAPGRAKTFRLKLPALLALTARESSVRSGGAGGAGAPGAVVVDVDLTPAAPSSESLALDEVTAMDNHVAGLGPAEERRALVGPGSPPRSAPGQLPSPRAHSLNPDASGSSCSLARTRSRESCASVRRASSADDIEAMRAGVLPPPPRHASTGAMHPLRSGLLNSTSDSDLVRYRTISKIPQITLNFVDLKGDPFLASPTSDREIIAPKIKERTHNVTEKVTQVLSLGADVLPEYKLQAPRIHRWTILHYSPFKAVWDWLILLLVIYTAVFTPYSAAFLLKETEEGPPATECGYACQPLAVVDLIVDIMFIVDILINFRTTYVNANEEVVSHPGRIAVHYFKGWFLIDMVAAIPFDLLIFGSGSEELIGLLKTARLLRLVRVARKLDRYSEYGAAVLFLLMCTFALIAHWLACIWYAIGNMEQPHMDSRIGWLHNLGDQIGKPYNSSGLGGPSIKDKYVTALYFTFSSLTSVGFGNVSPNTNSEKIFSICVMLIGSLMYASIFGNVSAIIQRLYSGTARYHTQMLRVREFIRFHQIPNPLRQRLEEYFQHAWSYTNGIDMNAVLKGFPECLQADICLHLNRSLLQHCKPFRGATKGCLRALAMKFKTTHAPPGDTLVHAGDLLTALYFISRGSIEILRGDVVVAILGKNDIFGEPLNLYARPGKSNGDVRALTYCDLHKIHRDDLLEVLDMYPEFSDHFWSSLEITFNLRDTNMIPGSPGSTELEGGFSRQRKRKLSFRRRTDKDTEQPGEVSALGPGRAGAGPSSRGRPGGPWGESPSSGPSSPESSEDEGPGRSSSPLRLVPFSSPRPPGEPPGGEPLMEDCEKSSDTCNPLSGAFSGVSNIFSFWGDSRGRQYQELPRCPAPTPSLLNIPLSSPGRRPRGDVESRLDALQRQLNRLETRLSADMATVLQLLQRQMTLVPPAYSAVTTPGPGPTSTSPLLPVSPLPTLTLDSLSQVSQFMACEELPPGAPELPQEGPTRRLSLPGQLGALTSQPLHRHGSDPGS
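Note: peak tail current of the secondary pulse compared with the same well before compound.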

| SMILES | hERG current change (%, negative = inhibition) at 10uM [%] |
| --- | --- |
| Cc1ccc(NC(=O)C(C)OC(=O)/C=C/c2ccccc2)cc1 (centres unmarked) | 23 |
| O=[N+]([O-])c1ccc(/C=N/NC2=NS(=O)(=O)c3ccccc32)cc1 | -7.49 |
| O=C(CSc1nc2ccccc2c2nc3ccccc3n12)NCc1ccco1 | -8.55 |
| OCc1ccccc1CN1CCCCCC1 | -9.62 |
| C/C=C/c1ccc(OCCCCN2CC(C)CC(C)C2)c(OC)c1.O=C(O)C(=O)O (centres unmarked) | -81.6 |
| CCN(C(=O)c1cc2c(=O)[nH]c3ccc(C)cc3c2s1)c1cccc(C)c1 | -0.235 |
| Cc1cc(C)c(S(=O)(=O)NC2CCN(Cc3ccccc3)CC2)c(C)c1.Cl | -47.6 |
| O=C(Nc1cc(F)ccc1F)C1CCCN(c2ncnc3c2nc2n3CCCCC2)C1 (centres unmarked) | -59.5 |
| Cc1ccc2cc(CN(CC3CCCO3)C(=S)Nc3ccccc3)c(=O)[nH]c2c1 (centres unmarked) | -37 |
| Cc1ccc(S(=O)(=O)NC2CCCC2)cc1C(N)=O | 20.1 |
| O=C1c2ccccc2C(=O)N1n1c(=O)[nH]c2ccccc2c1=O | 14.9 |
| COc1ccc(CN2CCN(Cc3ccc4cc(F)ccc4n3)CC2CCO)c(C)c1C (centres unmarked) | -63.7 |
| CCOC(=O)N1CCC(N2C(=O)c3ccccc3C2Nc2ccc(C)cc2)CC1 (centres unmarked) | -32.8 |
| COc1ccccc1NC(=O)C(C)N1CCN(C/C=C/c2ccccc2)CC1 (centres unmarked) | -74.5 |
| CN1CCN(C(=O)/C(=C\c2cccs2)NC(=O)c2ccco2)CC1 | -67.4 |
| COc1cccc(C2CC(c3cccs3)=NN2S(C)(=O)=O)c1OC (centres unmarked) | 7.29 |
| O=C(COC(=O)/C=C/c1ccc(Cl)cc1)NCCN1C(=O)CSC1=O | -21.2 |
| O=C(c1noc2c1CCCC2)N1CCN(c2ccccc2)CC1 | -17.6 |
| O=C(CSc1ccc2nnc(-c3ccccc3)n2n1)NCc1ccco1 | -72.2 |
| O=C(COc1ccc2c(-c3ccccc3)cc(=O)oc2c1)NCCCn1ccnc1 | -48.7 |
| CNC(=O)c1ccc(NC(=O)/C=C/c2cccc(F)c2)cc1 | -18.3 |
| CC1(C)Cc2ccccc2-c2nnc(SCC(=O)N3CCN(c4ccccc4)CC3)n21 | -73.7 |

| SMILES | hERG current change (%, negative = inhibition) at 10uM [%] |
| --- | --- |
| CCOC(=O)c1c(NC(=S)Nc2ccccc2)sc2c1CCCCC2 | 17.3 |
| COc1cccc(C(=O)N/N=C/c2ccc(OC3CSC3)cc2)c1 | 5.4 |
| CC(C)(C)C(=O)NC1CCN(C(=O)N2CCCC2)CC1 | 10.2 |
| COc1ccc(S(=O)(=O)N2CC(C)OC(C)C2)cc1C(=O)N1CCCCC1 (centres unmarked) | 6.93 |
| CS(=O)(=O)Nc1cccc(C2=NN(C(=O)c3ccccc3)C(c3cccs3)C2)c1 (centres unmarked) | -14 |
| C=C1Cn2c(nnc2-c2ccc(Cl)cc2)S1 | -27.4 |
| CCOc1ccccc1NS(=O)(=O)c1ccc2c(c1)NC(=O)CCS2 | -46 |
| CCOC(=O)C(C)NC(=O)c1cn(-c2ccc(OC)cc2)c(=O)c2ccccc12 (centres unmarked) | 5.7 |
| COc1ccc(/C=N\NC(=O)c2ccccc2Br)cc1COc1c(F)c(F)cc(F)c1F | -0.654 |
| CCOc1ccc(C(O)Cn2c(=N)n(CCN3CCCCC3)c3ccccc32)cc1.Cl (centres unmarked) | -77.2 |
| CN(C(=O)COC(=O)c1nc(Cl)ccc1Cl)c1ccccc1 | 17.6 |
| CC(C)c1ccccc1OCCCN1CCCC1.O=C(O)C(=O)O | -33.1 |
| COc1ccccc1NC(=O)CN1C(=O)NC(CC(C)C)C1=O (centres unmarked) | 4.37 |
| Cc1ccc(Cn2c(Sc3nnc(C)s3)nc3c2c(=O)[nH]c(=O)n3C)cc1 | -46.8 |
| Cc1cc(C(=O)COC(=O)c2ccc([N+](=O)[O-])o2)c(C)n1CC1CCCO1 (centres unmarked) | -42.5 |
| O=C(Oc1ccnc2cc(Cl)ccc12)N1CCCCCC1 | -23 |
| CC1(c2ccc(OC(F)F)cc2)NC(=O)N(CC(=O)Nc2cccc(F)c2)C1=O (centres unmarked) | 2.79 |
| CC/C(C)=N/NC(=O)c1[nH]c2ccc(C)cc2c1-c1ccccc1 | 0.516 |
| CSc1ccc(CNC(=O)C2Cc3cc(S(=O)(=O)N4CCCCC4)ccc3N2C(C)=O)cc1 (centres unmarked) | -57.1 |
| Cn1nc(C(C)(C)C)c([N+](=O)[O-])c1C(=O)N1CCOCC1 | 17.3 |
| COc1ccc2no[n+]([O-])c2c1 | 28.1 |
| CCOc1ccc(C(C(=O)NC2CCCC2)N(CCCO)C(=O)c2ccc(-c3ccccc3)[nH]2)cc1 (centres unmarked) | -61.6 |
